Data on 30 compounds can be found in PubChem BioAssay (Tox21).

A number with no mark means an inactive call. Results filed as inconclusive are left out. Activity calls are given as the source filed them. Unless noted, the call rests on the fitted dose curve.

Assay [1] in a line: qHTS assay to identify small molecule agonists of the sonic hedgehog signaling (Shh) pathway (AID 1259368).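 Further: NIH/3T3-derived 3T3Gli1-Luc cells carrying a stable Gli1-driven firefly luciferase reporter; series mostly up to about 92 µM; nearly all actives have a fitted effect of over 15% in size.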 The method in brief:
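A Gli1 transcriptional response element controlled firefly luciferase in 3T3Gli1-Luc cells. Compounds and a positive control were added 4 hr after plating, and cells were incubated a further 24 hr at 37 C before luminescence detection.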
Background: Quantitative high-throughput screening tests each substance at several concentrations.

Assay [2] can be described thus: qHTS assay to identify small molecule agonists of the androgen receptor (AR) signaling pathway in the presence of an antagonist - cell viability counter screen (AID 1259379; active means well fitted curve in the direction sought with a large enough effect in the repeat runs; an effect the other way counts as inactive or inconclusive; further: nearly all actives have a fitted effect of over 25% in size; further: potency means the concentration at half of the fitted maximal effect;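 on activity change, negative = cytotoxicity: MDA-kb2 human breast cancer cells carrying an MMTV luciferase reporter; series mostly up to about 92 µM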). The method in brief:
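Seed MDA-kb2 at 3,000 cells/well; incubate 5 hr, 37C, 0% CO2. Add nilutamide to 3.0uM final, then pin compounds at 15 concentrations. Incubate 16 hr. Add CellTiter-Fluor at 15 hr, read fluorescence after 1 hr.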

A short description of assay [3]: qHTS assay to identify small molecule agonists of the estrogen receptor beta (ER-beta) signaling pathway - cell viability counter screen (AID 1259380; active means well fitted curve in the direction sought with a large enough effect in the repeat runs; an effect the other way counts as inactive or inconclusive; further: nearly all actives have a fitted effect of over 30% in size; further: potency means the concentration at half of the fitted maximal effect). The method in brief:
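CellTiter-Glo read, 30 min RT, same wells as bla assay; cells ER-beta-UAS-bla HEK293T; 16 hr compound, 37C; medium 2% charcoal-stripped FBS.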

Assay [4] concerns the target Estrogen receptor (Homo sapiens) (UniProt P03372). In words: qHTS assay to identify small molecule agonists of the estrogen receptor alpha (ER-alpha) signaling pathway in the presence of an antagonist (AID 1259383). Further: top concentration of the series differs between compounds; nearly all actives have a fitted effect of over 15% in size. The gist of the method:
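Stably transfected VM7Luc4E2 reporter cells, kept 5 days in charcoal-stripped serum, received ICI-182,780 at 10.0nM final before compound addition. Following 22hr incubation at 37C and 5% CO2, luciferase signal was read by luminescence.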

The nature of assay [5]: qHTS assay to identify small molecule agonists or antagonists of the thyroid stimulating hormone receptor (TSHR) signaling pathway - wild type cell line counter screen (AID 1259384). The method in brief: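 Counter screen in untransfected Hek293: compounds (15-point titration, triplicate) plus phosphodiesterase inhibitor Ro20-1724 added after 18 h plating; 30 min RT. Intracellular cAMP via competitive d2/cryptate immunoassay, 1 h incubation.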

Assay [6] is described as follows: qHTS assay to identify small molecule antagonists of the estrogen receptor beta (ER-beta) signaling pathway - cell viability counter screen (AID 1259382; active means well fitted curve in the direction sought with a large enough effect in the repeat runs; an effect the other way counts as inactive or inconclusive; further: nearly all actives have a fitted effect of over 55% in size; further: potency means the concentration at half of the fitted maximal effect;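 on activity change, negative = cytotoxicity: HEK293T cells carrying ER-beta-UAS-bla reporter stimulated with estradiol; series mostly up to about 92 µM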). The gist of the method:
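In this multiplexed counter screen, cells were seeded at 2,000 per well in medium with 2% charcoal-stripped FBS and incubated 6 hr before compound and 1nM final E2 were added. Sixteen hours later, ATP-based luminescence reported viability.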

Assay [7] concerns the target Androgen receptor (Homo sapiens) (UniProt P10275). The assay can be described thus: qHTS assay to identify small molecule agonists of the androgen receptor (AR) signaling pathway in the presence of an antagonist (AID 1259381). Further: nearly all actives have a fitted effect of over 15% in size. The gist of the method:
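Test compounds at 15 concentrations were incubated for 16hr with MDA-kb2 reporter cells in presence of 3.0uM nilutamide (final). Signal: ONE-Glo luciferase luminescence.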

Assay [8] can be described thus: qHTS assay to identify small molecule antagonists of the sonic hedgehog signaling (Shh) pathway (AID 1259369). Further: nearly all actives have a fitted effect of over 45% in size. The method in brief:
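For antagonist detection, the reporter line received test compounds together with conditioned medium, incubated 24hr at 37 C, 5% CO2, then luminescence was recorded following 30min room-temperature luciferase reagent incubation.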

Assay [9] concerns the target Estrogen receptor beta (Homo sapiens) (UniProt Q92731). In words: qHTS assay to identify small molecule antagonists of the estrogen receptor beta (ER-beta) signaling pathway (AID 1259378; active means well fitted inhibition curve with a large enough effect in the signal ratio in the repeat runs, not every such curve was filed as active; the % refers to the signal ratio). The gist of the method:
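Antagonist mode: compounds added to beta-lactamase reporter HEK293T ER-beta-UAS cells stimulated with E2 (1nM final), 16 hr at 37C. LiveBLAzer B/G FRET substrate, 2 hours room temperature, fluorescence read-out.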
On the % scale 0 is the no-effect control and ±100 the full control effect.

Androgen receptor (Homo sapiens), sequence (P10275 whole entry, looked up): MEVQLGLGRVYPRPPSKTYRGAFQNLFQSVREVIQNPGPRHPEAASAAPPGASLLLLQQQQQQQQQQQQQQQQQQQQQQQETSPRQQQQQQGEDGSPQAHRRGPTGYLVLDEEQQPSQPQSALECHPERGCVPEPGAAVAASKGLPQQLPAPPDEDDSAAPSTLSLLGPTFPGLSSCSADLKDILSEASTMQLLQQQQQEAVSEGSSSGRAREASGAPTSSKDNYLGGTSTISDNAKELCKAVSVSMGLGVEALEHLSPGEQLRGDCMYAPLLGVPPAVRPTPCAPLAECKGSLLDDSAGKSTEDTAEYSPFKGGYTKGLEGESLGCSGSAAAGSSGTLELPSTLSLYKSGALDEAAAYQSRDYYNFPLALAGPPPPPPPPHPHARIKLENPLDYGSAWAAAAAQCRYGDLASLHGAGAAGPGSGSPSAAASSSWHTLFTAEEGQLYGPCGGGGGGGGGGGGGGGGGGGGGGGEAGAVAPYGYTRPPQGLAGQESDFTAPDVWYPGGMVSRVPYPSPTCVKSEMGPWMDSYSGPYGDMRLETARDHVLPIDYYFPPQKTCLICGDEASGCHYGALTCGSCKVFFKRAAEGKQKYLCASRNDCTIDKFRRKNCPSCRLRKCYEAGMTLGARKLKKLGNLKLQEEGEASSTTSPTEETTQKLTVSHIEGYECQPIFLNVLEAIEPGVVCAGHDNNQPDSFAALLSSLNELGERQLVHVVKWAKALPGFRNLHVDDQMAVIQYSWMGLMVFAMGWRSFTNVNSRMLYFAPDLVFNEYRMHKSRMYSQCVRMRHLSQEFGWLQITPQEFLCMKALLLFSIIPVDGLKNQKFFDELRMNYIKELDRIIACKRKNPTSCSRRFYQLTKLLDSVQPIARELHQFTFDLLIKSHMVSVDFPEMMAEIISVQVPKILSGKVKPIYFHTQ
Estrogen receptor beta (Homo sapiens), sequence (Q92731 whole entry, looked up): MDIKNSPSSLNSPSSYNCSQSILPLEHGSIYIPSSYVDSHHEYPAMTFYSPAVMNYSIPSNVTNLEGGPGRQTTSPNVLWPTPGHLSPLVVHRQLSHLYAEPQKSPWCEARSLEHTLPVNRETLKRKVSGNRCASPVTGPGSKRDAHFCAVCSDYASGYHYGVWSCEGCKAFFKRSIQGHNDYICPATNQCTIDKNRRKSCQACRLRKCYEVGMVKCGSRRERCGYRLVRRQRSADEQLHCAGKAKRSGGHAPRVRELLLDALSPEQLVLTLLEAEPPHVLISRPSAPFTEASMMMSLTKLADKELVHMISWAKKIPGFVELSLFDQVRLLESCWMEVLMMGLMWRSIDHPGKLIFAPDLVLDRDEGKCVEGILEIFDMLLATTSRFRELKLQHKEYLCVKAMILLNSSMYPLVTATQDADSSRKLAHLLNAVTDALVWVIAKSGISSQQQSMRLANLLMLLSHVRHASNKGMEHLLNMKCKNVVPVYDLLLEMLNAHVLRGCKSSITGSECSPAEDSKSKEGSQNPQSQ
Estrogen receptor (Homo sapiens), sequence (P03372 whole entry, looked up): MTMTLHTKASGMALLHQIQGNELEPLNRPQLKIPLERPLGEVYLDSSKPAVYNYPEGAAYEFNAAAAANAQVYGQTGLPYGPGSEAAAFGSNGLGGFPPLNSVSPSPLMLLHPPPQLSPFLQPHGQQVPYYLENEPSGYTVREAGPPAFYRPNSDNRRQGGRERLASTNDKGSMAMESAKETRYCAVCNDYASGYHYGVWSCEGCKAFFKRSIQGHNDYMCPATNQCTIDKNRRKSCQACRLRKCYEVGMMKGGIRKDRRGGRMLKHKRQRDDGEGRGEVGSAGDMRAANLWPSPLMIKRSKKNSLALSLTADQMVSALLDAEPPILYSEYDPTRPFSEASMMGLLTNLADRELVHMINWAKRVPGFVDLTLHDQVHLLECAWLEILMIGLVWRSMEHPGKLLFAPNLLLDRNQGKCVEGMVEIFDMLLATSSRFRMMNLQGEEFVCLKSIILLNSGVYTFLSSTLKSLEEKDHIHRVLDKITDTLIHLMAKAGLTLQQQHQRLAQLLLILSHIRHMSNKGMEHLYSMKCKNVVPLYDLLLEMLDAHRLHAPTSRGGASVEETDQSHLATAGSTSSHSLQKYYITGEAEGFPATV

`COc1cc(NCc2ccc3nc(N)nc(N)c3c2C)cc(OC)c1OC`: the Potency result in [1], in assay [2], in [4] and in assay [5] was “inactive” in each case. In assay [3], the Potency is 0.237 µM (active).

With `CCCCCCCCCCCSCC(=O)O`, the Potency entry in [1], in [2], in assay [4] and in assay [5] was “inactive” throughout. The Potency in assay [3] was 27.3 µM (active); in [6] it was 24.3 µM (active).

Take `COc1ccc2nc(S(=O)Cc3ncc(C)c(OC)c3C)[nH]c2c1` (stereo not given): the Potency entry in [1], in [2], in assay [3], in [6], in assay [4] and in assay [5] was “inactive” throughout.

As for `CCCCCCCCCCCCCCCC(=O)OCC`, the Potency entry in assay [1], in assay [2], in [3], in assay [6], in assay [4] and in [5] was “inactive” throughout.

In the case of `Nc1ccc(NC(=O)c2ccc(N)cc2)cc1`, the Potency result in [1], in assay [2], in assay [7] and in [4] was “inactive” throughout. Also, the Potency in [3] was 54.5 µM (active).

Take `CC(CN(CCN(CC(C)OCCO)CC(C)OCCO)CC(C)OCCO)OCCO` (stereo not given): the Potency entry in assay [1], in [6] and in assay [5] was “inactive” in each case. In addition, in [2], the Potency was 33.1 µM (active).

In the case of `CCC(Cl)CC(Cl)C(Cl)C(Cl)C(Cl)C(C)Cl` (stereo not given), the activity change, negative = inhibition in assay [8] was 58.5% [at 19 µM]. Besides, the activity change, negative = cytotoxicity is 2.03% [at 19 µM] in assay [2], -10.7% [at 19 µM] in assay [3] and -4.67% [at 19 µM] in assay [6]. Further, the figures for the activation in assay [7] and in assay [4] were 4.69% [at 19 µM] and 11.4% [at 19 µM], respectively. In addition, the cAMP activity change in [5] was 4.41% [at 18.9 µM, active compounds read high].

In the case of `CC(C)CC(O)CC(C)C`, the Potency entry in [1], in assay [2], in assay [3], in [6], in assay [4] and in assay [5] was “inactive” throughout.

In the case of `COC(=O)Nc1nc2ccc(C(=O)C3CC3)cc2[nH]1`, the Potency entry in [1], in assay [9], in [3], in assay [6], in assay [4] and in assay [5] was “inactive” throughout.

Take `COc1ccc(CCN(C)CCCN2CCc3cc(OC)c(OC)cc3CC2=O)cc1OC`: the Potency entry in [1], in assay [2], in assay [3], in assay [6] and in [4] was “inactive” throughout.

Regarding `Nc1ccc(N=Nc2ccc(N)cc2)cc1`, the Potency entry in assay [1], in assay [4] and in assay [5] was “inactive” throughout. Moreover, in assay [2], the Potency was 27.3 µM (active).

Regarding `COC(C)(C)OC`, the Potency entry in [1], in [2], in [3], in [6], in assay [4] and in [5] was “inactive” in each case.

For `C[C@@H]1[C@H](O)[C@@H](C)/C=C/C=C\C=C\C=C\C=C\C=C\C=C\[C@H](O[C@@H]2O[C@H](C)[C@@H](O)[C@H](N)[C@@H]2O)C[C@@H]2O[C@](O)(C[C@@H](O)C[C@@H](O)[C@H](O)CC[C@@H](O)C[C@@H](O)CC(=O)O[C@H]1C)C[C@H](O)[C@H]2C(=O)O` (stereo in doubt), the Potency result in assay [1], in assay [4] and in assay [5] was “inactive” throughout. Besides, the Potency in assay [2] and in assay [3] was 61.1 µM (active) throughout.

For `Cc1c[nH]c2ccccc12`, the Potency result in [1], in assay [2], in assay [3], in [6] and in assay [5] was “inactive” each time.

Consider `CN=C(N)NC(=O)Nc1c(C)cccc1C`, for which the Potency result in assay [1], in assay [2], in assay [3], in [6], in assay [4] and in assay [5] was “inactive” throughout.

For the compound `CC(C)N=C=NC(C)C`, the Potency entry in assay [1], in [2], in assay [6] and in [4] was “inactive” throughout.

Take `CN(C)CC/C=C1\c2ccccc2Sc2ccc(Cl)cc21`: the Potency result in [1], in assay [7], in [4] and in assay [5] was “inactive” in each case. Besides, the Potency was 29.8 µM (active) in assay [2], 23.7 µM (active) in [3] and 18.8 µM (active) in [6].

With `O=S(=O)(Cl)c1c(Cl)cccc1Cl`, the Potency result in assay [1], in assay [9], in assay [2], in assay [7], in assay [6] and in [4] was “inactive” each time. Also, the Potency entry in [5] is “inactive”.

For `CC(C)(C(=O)c1cccnc1)c1cccnc1`, the Potency entry in assay [1], in [2], in assay [3], in assay [6], in assay [4] and in assay [5] was “inactive” in each case.

Take `Nc1nc2ccc(OC(F)(F)F)cc2s1`: the Potency entry in [1], in assay [9], in [2], in [3], in assay [6] and in assay [5] was “inactive” each time.

Take `C=Cc1ccc(OC(C)=O)cc1`: the Potency result in assay [1], in assay [2], in assay [3], in assay [7], in assay [6] and in [4] was “inactive” each time. In addition, in assay [5], the Potency entry is “inactive”.

As to `CC1C(C)(C)C2=C(C(=O)CCC2)C1(C)C` (stereo not given), the Potency result in assay [1], in assay [2], in assay [3], in assay [6], in assay [4] and in assay [5] was “inactive” in each case.

Take `CC(=O)NCCO`: the Potency result in assay [1], in assay [9], in assay [2], in [3], in assay [6] and in assay [5] was “inactive” throughout.

`COc1cc(C(C)=O)ccc1OCCCN1CCC(c2noc3cc(F)ccc23)CC1`: the Potency entry in assay [1], in assay [2], in [6], in [4] and in assay [5] was “inactive” each time.

`O=C(NC(Cc1cc(=O)[nH]c2ccccc12)C(=O)O)c1ccc(Cl)cc1` (stereo not given): the Potency result in assay [1], in assay [2], in [6], in assay [4] and in assay [5] was “inactive” throughout.

With `CCN(CC)C(=O)/C(C#N)=C/c1cc(O)c(O)c([N+](=O)[O-])c1`, the Potency result in [1], in assay [3], in assay [7], in assay [6], in [4] and in [5] was “inactive” each time. In addition, the Potency in assay [2] is 23.7 µM (active).

For the compound `O=C(O)c1cccc(C[C@@H]2COc3ccc(OCc4nc5cc(F)ccc5s4)cc3[C@@H]2O)c1`, the Potency result in [1], in assay [9], in assay [2], in assay [3], in [6] and in assay [4] was “inactive” throughout. Moreover, in [5], the Potency entry was “inactive”.

On to `Cc1ccc(NC(=O)N(C)C)cc1NC(=O)N(C)C`, for which the Potency entry in [1], in assay [2], in assay [3], in [6], in [4] and in [5] was “inactive” in each case.

For `Cc1ccccc1S(N)(=O)=O`, the Potency result in [1], in assay [2], in assay [3], in assay [6] and in assay [5] was “inactive” in each case.

Take `Oc1ccc2c(c1)Cc1ccccc1-2`: the Potency entry in [1], in assay [2], in assay [6] and in assay [5] was “inactive” each time.
